Data on 36 molecules can be found in the supplement of paper PMC7411054.

Counter-ions that a name gives are not always drawn. Unmarked numbers belong to inactive results.

The experiment concerns WPMY1-CANX-COX4. Nature of the experiment: phenotypically active (imaging signature differs from DMSO and reproducible) at any of 0.3-9 uM (binary (1 = active, 0 = inactive)); higher = active. Conditions: treatment time: 24 h. In a few lines: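 Phenotypic activity depended on meeting both a deviation and a reproducibility criterion. The fifteen gene-edited A549, HepG2 and WPMY1 reporter lines were treated at 0.3, 1, 3 or 9 µM for 24 h, four wells each, then imaged live with features normalised to solvent control wells. Deviation required ≥3 of 4 wells past the 95th percentile of control Euclidean distances, and reproducibility a median replicate Pearson correlation above the 95th percentile of non-replicates.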
For the molecule `N[C@@H]1C[C@H]1c1ccccc1` [Tranylcypromine hydrochloride], the phenotypically active was 0.
Consider `C/C=C1\CN2CC[C@]34c5cc(OC)ccc5N5C(=O)C(O)OC[C@@H]([C@H]53)[C@H]1C[C@H]24` (stereo partly specified) [10-Methoxy-o-demethyltsilanine], for which the phenotypically active was 0.
Turning to `Fc1ccccc1C1=NCC(=S)N(CC(F)(F)F)c2ccc(Cl)cc21` [quazepam], the phenotypically active is 0.
Then `COc1c2c(cc3c1OCO3)CC[N+](C)=C2` [Cotarnine chloride], with 0; and `N[C@H]1C[C@@H]1c1ccccc1` [tranylcypromine], with 0.
Then `O=c1ccc2ccc3occc3c2o1` [Angelicin], with 0; and `C[C@]12COC(=O)C[C@@H]1CC[C@@H]1[C@@H]2CC[C@@]2(C)[C@H]1CC[C@]2(C)O` [oxandrolone], with 0; and `CC(C)C[C@H](CN)CC(=O)O` [pregabalin], with 0.
Then `NC(=S)N/N=C/c1coc2ccccc2c1=O`, with 0; and `O[C@H]1[C@H](O)[C@@H](O)CN2CC[C@H](O)[C@H]12` [Castanospermine], with 0.
As for `Cc1ccc(-c2nc3ccc(C)cn3c2CC(=O)N(C)C)cc1` [zolpidem], the phenotypically active is 0.
In the case of `CN1C(CC(O)c2ccccc2)CCCC1CC(O)c1ccccc1` (stereo unspecified) [Lobelanidine hydrochloride] it was 0; in that of `CNC(=O)Oc1ccc2c(c1)[C@]1(C)CCN(C)O[C@@H]1N2C` [Geneserine], 0.
In the case of `COc1ccc(C(=O)OC2C[C@H]3CC[C@H](C2)N3C)cc1OC` (stereo partly specified) [Convolamine hydrochloride] it was 0; in that of `CC(C)[N+](C)(CCC(C(N)=O)(c1ccccc1)c1ccccc1)C(C)C` [isopropamide-iodide], 0.
Consider `CC(C)N(CCC(C(N)=O)(c1ccccc1)c1ccccn1)C(C)C` (stereo unspecified) [disopyramide], for which the phenotypically active was 0.
Take `O=C1C[C@@H]2OCC=C3C[N+]4([O-])CC[C@]56c7ccccc7N1[C@H]5[C@H]2[C@H]3C[C@@H]64` (stereo partly specified) [Genostrychnine base]: the phenotypically active is 0.
In the case of `C[C@@H]1CN([C@H]2CC[C@](C#N)(c3ccc(F)cc3)CC2)CC[C@]1(C(=O)O)c1ccccc1` [levocabastine], the phenotypically active is 0.
Then `Cc1ccc(C[N+](C)(C)C)o1` [5-Methylfurmethiodide], with 0.
Turning to `COc1cc2c3cc1Oc1cc(ccc1O)C[C@@H]1c4c(cc(OC)c(O)c4Oc4cccc(c4)C[C@@H]3N(C)CC2)CC[N+]1(C)C` [Tubocurarine chloride pentahydrate (+)], the phenotypically active is 0.
In the case of `CCCC(C)C1(CC)C(=O)N=C(S)NC1=O` (stereo unspecified) [thiopental] it was 0; in that of `C=C1[C@H]2C[C@@]3([C@@H]1O)[C@@H](C[C@@H]2O)[C@]12[C@@H]4C[C@H]3[C@H]1N(CC)C[C@]4(C)CC[C@@H]2O` [Napelline], 0.
As to `CO[C@H](C)[C@](O)(C(=O)OCC1=CCN2CC[C@H](O)[C@@H]12)C(C)C` [Heliotrine], the phenotypically active was 0.
In the case of `C/C=C1\C[C@@H](C)[C@](O)(CO)C(=O)OCC2=CCN3CC[C@@H](OC1=O)[C@@H]23` [Retrorsine] it was 0.
Take `CN(C)NC(=O)CCC(=O)O` [Daminozide]: the phenotypically active is 0.
Then `CN1[C@@H]2CC(=O)C[C@H]1[C@H](O)C2` [6-Hydroxytropinone], with 0; and `COc1ccc2c3c1O[C@H]1C(=O)CC[C@H]4[C@@H](C2)N(C)CC[C@]314` [hydrocodone], with 0.
Then `CCN(C(C)=O)c1cccc(-c2ccnc3c(C#N)cnn23)c1` [zaleplon], with 0.
Then `C[N+]1([O-])[C@@H]2C[C@@H](OC(=O)[C@H](CO)c3ccccc3)C[C@H]1[C@@H]1O[C@@H]12` (stereo partly specified) [Genoscopolamine HBr], with 0; and `NCC1(CC(=O)O)CCCCC1` [gabapentin], with 0.
In the case of `CN1CCc2cc3c(cc2[C@H]1[C@@H]1OC(=O)c2c1ccc1c2OCO1)OCO3` [bicuculine], the phenotypically active was 0.
In the case of `c1cncc(C2CC3CCN2CC3)c1` (stereo unspecified) [RJR 2429 dihydrochloride] it was 0.
In the case of `CC1=CC(=O)C2=C(C)C[C@H](O)[C@@H]3[C@H](OC(=O)[C@H]3C)[C@@H]12` [Austricine hydrate] it was 0.
In the case of `C=C(C)[C@H]1CN[C@H](C(=O)O)[C@H]1CC(=O)O` [Kainic acid] it was 0; in that of `C[C@H]1CCC2(NC1)O[C@H]1C[C@H]3[C@@H]4CC[C@H]5C[C@@H](O[C@@H]6O[C@H](CO)[C@H](O[C@@H]7O[C@H](CO)[C@@H](O)[C@H](O[C@@H]8OC[C@@H](O)[C@H](O)[C@H]8O)[C@H]7O[C@@H]7O[C@H](CO)[C@@H](O)[C@H](O)[C@H]7O)[C@H](O)[C@H]6O)CC[C@]5(C)[C@H]4CC[C@]3(C)[C@H]1[C@@H]2C` (stereo partly specified) [Tomatine], 0; in that of `CN1[C@@H]2C[C@@H](OC(=O)[C@H](CO)c3ccccc3)C[C@H]1[C@@H]1O[C@@H]12` [Scopolamine hydrobromide], 0.
